Screens: PubChem BioAssay, Sanford-Burnham Center for Chemical Genomics
CYP2C19 act – activators of human cytochrome P450 2C19; P33261; recombinant CYP2C19, luciferin-H EGE luminescence; stronger effect = higher value; 0 = fully inhibited enzyme, 1 = untreated enzyme; activation factor at 5 µM; 96,000 tested, under 10 active; AID 1025;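 active = activation factor of at least 2 at 5 µM in the primary screen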
CYP2C9 inhib – blocks human cytochrome P450 2C9. P11712. CYP2C9 Supersomes, luciferin-H conversion, luminescence. inhibition, % at 5 µM. 96,000 compounds, 20% hits. AID 777;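 active = blocking of liver enzyme CYP2C9 beyond about 50% at 5 µM, limit read from the data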
Target sequence (P11712 whole entry, looked up): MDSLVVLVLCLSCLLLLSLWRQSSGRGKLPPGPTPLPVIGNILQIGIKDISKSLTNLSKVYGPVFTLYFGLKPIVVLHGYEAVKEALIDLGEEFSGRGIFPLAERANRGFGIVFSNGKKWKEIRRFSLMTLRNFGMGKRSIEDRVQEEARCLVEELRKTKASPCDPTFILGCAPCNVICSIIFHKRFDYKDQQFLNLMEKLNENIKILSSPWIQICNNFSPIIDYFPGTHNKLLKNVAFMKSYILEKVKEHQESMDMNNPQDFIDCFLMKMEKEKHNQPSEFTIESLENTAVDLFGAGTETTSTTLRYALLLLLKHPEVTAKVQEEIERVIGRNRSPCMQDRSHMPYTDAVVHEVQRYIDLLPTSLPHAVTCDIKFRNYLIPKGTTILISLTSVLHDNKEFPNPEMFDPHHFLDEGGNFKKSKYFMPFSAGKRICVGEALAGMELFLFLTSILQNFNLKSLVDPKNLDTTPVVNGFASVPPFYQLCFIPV
PLAP act – activators of human placental alkaline phosphatase. P05187. purified PLAP enzyme, luminescent substrate read-out; stronger effect = higher value. activation fold at 20 µM. 96,000 compounds, 1.2% hits; in the data active = activation fold above about 2
CYP2C19 inh – blocks human cytochrome P450 2C19 | AID 778 | inhibition, % at 5 µM | P33261 | CYP2C19 Supersomes, luciferin-H EGE luminescence, 30 min | 96,000 compounds, 21% hits;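 active = CYP2C19 inhibition above a set limit at 5 µM in the primary screen, cut at about 50% in these data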
CYP2C9 act – CYP2C9 (human) activation. P11712. recombinant CYP2C9, luciferin-H conversion, luminescence; stronger effect = higher value; factor 1 = untreated enzyme, 0 = blocked. activation factor at 5 µM. 96,000 compounds, 1.4% hits. AID 1024;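 active = activation factor of 2 or more for CYP2C9 at a 5 µM dose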
Of the large screens only hits and unclear results are named; the others gave an inactive call. Hits are enriched below; roughly 31% of the tested compounds scored in any of these assays.

COc1ccc(/C=C\C(=O)CC(O)(c2ccccc2)C(F)(F)F)cc1 (stereo not given)	none
CN(C)S(=O)(=O)c1cccc(-c2nnc(SCc3cc(Cl)cc4c3OCOC4)n2N)c1	CYP2C9 inhib 82
CC1NC(=O)NC1CCCCCC(=O)NCCc1ccccc1 (stereo not given)	none
Cc1cc(C)c(C#N)c(N2CCCC2)n1	none
COc1cccc(-c2cn3nc(C)c(C)nc3n2)c1	CYP2C19 inh 82.7
COC(=O)c1ccc(Nc2cc(C)nc(-c3ccccc3O)n2)cc1	CYP2C9 inhib 59
O=C(CCNS(=O)(=O)c1ccc2c(c1)CCC(=O)N2)NCc1ccc2c(c1)OCO2	none
CN1C(=O)/C(=C/c2cc(N=Nc3ccccc3)ccc2O)SC1=S	none
COc1ccc(NC(=O)CCN2CCN(S(=O)(=O)c3cc(Cl)ccc3Cl)CC2)cc1	CYP2C19 inh 91.1
COc1ccc(-c2cn3nc4c(nc3n2)CCCC4)cc1	none
COc1ccc(OC)c(N(CC(=O)N2CCC(C)CC2)S(=O)(=O)c2ccc(OC)c(OC)c2)c1	none
CCOc1ccc(CCNC(=O)C2CCN(c3nn4c(=O)cc(C)nc4s3)CC2)cc1OCC	CYP2C9 inhib 57.0, CYP2C19 inh 54.2
COc1ccc(Cl)cc1S(=O)(=O)N1CCN=C1C	CYP2C19 inh 90
Nc1nc2c(s1)C(=O)CC(c1ccccc1)C2 (stereo not given)	none
CCCCSc1nc2sc3c(c2c(=O)[nH]1)CCC3	none
N#CC1=C(N)Oc2cc(N)ccc2C1C1CCCCC1 (stereo not given)	CYP2C19 inh 84
O=C(CN(C1CCCCC1)S(=O)(=O)c1ccc(Cl)cc1)NCCCO	CYP2C19 inh 60.2
CC(=O)Nc1ccc(S(=O)(=O)N(C)CC(=O)NC2=NCCS2)cc1	none
Cc1c(C(=O)Nc2cccc(Cl)c2)oc2ccc(S(=O)(=O)N3CCC4(CC3)OCCO4)cc12	none
Cc1nc2c(nnn2Cc2ccccc2)c(=O)n1-c1ccccc1	none
Cc1csc(NC(=O)C(CC(C)C)NS(=O)(=O)c2ccc3c(c2)oc(=O)n3C)n1 (stereo not given)	CYP2C9 inhib 55, PLAP act 2.3
CS(=O)(=O)N(CC(=O)NCCSCc1c(F)cccc1Cl)c1ccc2c(c1)OCO2	CYP2C9 inhib 57, CYP2C19 inh 79
Cc1ccc(NCc2nnc(SCCN3CCCCC3)n2CC2CCCO2)c(C)c1 (stereo not given)	none
CC(=O)Nc1ccc(S(=O)(=O)Nc2c(C)nn(-c3ccccc3)c2C)cc1	none
COc1ccc(N(CC(=O)N2CCc3ccccc3C2)S(C)(=O)=O)cc1	none
Cc1oc(-c2ccccc2)nc1Cn1cccc1C1=NC(c2ccccc2)CO1 (stereo not given)	CYP2C9 inhib 82, CYP2C19 inh 84
CCC1CCCCN1C(=O)Cn1c(C(=O)OC)cc2sc(Cl)cc21 (stereo not given)	none
Cc1onc(-c2ccccc2)c1C(=O)NCc1ccccn1	none
COc1ccc(OC)c(N(CC(=O)NCc2cccnc2)S(C)(=O)=O)c1	CYP2C19 inh 71
COC(=O)[C@@H](NC(=O)NC1CCCc2ccccc21)C(C)C (stereo not given in full)	none
CCOC(=O)c1cc(-c2ccc(F)cc2)n(CC(=O)N2CCCC2)c1C	none
CCc1nc(SCC(=O)NCCc2ccccc2)n[nH]1	CYP2C19 inh 56.1
CN(C)S(=O)(=O)c1ccc(NC(=O)N2CCN(c3cccc(C(F)(F)F)c3)CC2)cc1	PLAP act 2.1
CSc1nc2nc(C(F)(F)F)cc(-c3ccccc3)n2n1	CYP2C9 inhib 62
Cc1cc2ccccc2c(=O)n1CC(=O)NC1CCCCCC1	CYP2C19 inh 64.5
Cc1c(C(=O)O)c2cc(O)ccc2n1-c1ccccc1	none
CN1CCN(C(=O)CCCOc2ccc(Cl)cc2Cl)CC1	CYP2C19 inh 67
CC(C)c1ccc(C2CC(=O)N3CN(C)CSC3=C2C#N)cc1 (stereo not given)	none
COc1ccc(S(=O)(=O)N(CC(=O)O)Cc2ccccc2)cc1OC	none
S=c1[nH]nc(CSc2nc3ccccc3s2)n1Cc1ccccc1	none
CCC1SC2=NC(C)=C(C(=O)OCCOC)C(c3ccc(C(=O)OC)cc3)N2C1=O (stereo not given)	CYP2C9 inhib 65.1, CYP2C19 inh 65.3
CCC(C)NC(=O)CC1Oc2ccc(C)cc2NC1=O (stereo not given)	none
COc1cc(CC(=O)Nc2ccc(S(=O)(=O)Nc3ncccn3)cc2)cc(OC)c1OC	none
Cc1cc(=O)[nH]c(SCC(=O)Nc2ccc(S(=O)(=O)N3CCCCC3)cc2)n1	CYP2C9 inhib 80
Cc1cc(C)cc(NC(=O)C/C(N)=N/O)c1	none
O=C(CSc1c[nH]c2ccccc12)NCC1CCCO1 (stereo not given)	CYP2C19 inh 54
COc1ccc(NC(=S)NCCSc2ccc(Cl)cc2)c(OC)c1	none
Cc1ccc(S(=O)(=O)N2C(=O)CCC2C(=O)Nn2cnnc2)cc1 (stereo not given)	none
Nc1nc2n(n1)C(c1cccc(Br)c1)CC(c1ccccc1)N2 (stereo not given)	none
CCOC(=O)CC1=C(C(=O)OCC)C(c2ccc(C)o2)C(C#N)=C(N)O1 (stereo not given)	CYP2C19 inh 94.3
O=C(COC(=O)c1cccnc1)Nc1cccc(Cl)c1	CYP2C9 inhib 69.1, CYP2C19 inh 85.7
CC(=NCc1ccccc1)C1=C(O)COC1=O	none
Cc1cc(C)nc(SCC(=O)NC2=NN=C(c3ccc(Br)cc3)CS2)n1	CYP2C9 act 2.1
COc1ccc(N2CC(O)=C(c3nc(C)cs3)C2=N)cc1	PLAP act 2
CCCc1cc(=O)oc2cc(C)cc(OCc3nn[nH]n3)c12	none
Cc1cc(NC(=O)Cn2nc(C(F)(F)F)c3c2CCC3)n(-c2ccccc2)n1	CYP2C9 inhib 61.7, CYP2C19 inh 80.0
COc1cc(NS(=O)(=O)c2cccc3nsnc23)c(C(=O)O)cc1OC	none
CCCCN(Cc1cc2cc(OC)ccc2[nH]c1=O)C(=O)c1ccco1	CYP2C9 inhib 70, CYP2C19 inh 74
CCOc1ccc(C(=O)CN2CCN(S(=O)(=O)c3ccc(Cl)cc3)CC2)cc1	CYP2C19 inh 57.6
CCOc1ccc(NC(=S)Nc2ccc(C)c([N+](=O)[O-])c2)cc1	none
NC1=NC(=O)/C(=C\c2cccs2)S1	none
CCOC(=O)c1c(C)[nH]c(C)c1C(=O)CSc1ncccn1	CYP2C19 inh 59
CCOC(=O)c1ccc(N=Cc2nc(-c3ccccc3)oc2OC(C)=O)cc1	CYP2C9 inhib 50
O=C(NCc1cccnc1)c1ccc2c(c1)OCO2	none
O=C(Nc1nc(=O)n(C(=O)C2CC2)s1)c1ccccc1	CYP2C9 inhib 79.9
COc1cc(NC(=O)C2CCCN2C(=O)C2CCC(C)CC2)cc(OC)c1OC (stereo not given)	none
CCOC(=O)Cn1c(=O)oc2cc(S(=O)(=O)NC(C)c3ccccc3)ccc21 (stereo not given)	CYP2C9 inhib 50.7, CYP2C19 inh 78.5
COc1ccccc1-n1c(C)cc(SC)c(C(C)=O)c1=S	none
CN(C)c1nn(C(=O)Nc2cccc(C(F)(F)F)c2)cc1-c1ccccc1	none
CCCN1CCN(CCCNC(=O)c2cc3c(=O)n(C)c4ccccc4c3n2C)CC1	CYP2C9 inhib 67
